Experiments:
[1] = biological target: Protein kinase C gamma type (Homo sapiens) (UniProt P05129); conditions: at 1 µM;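 also: each value is an averaged percent inhibition of the enzyme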
[2] = biological target: T1, Protein kinase C iota type (Homo sapiens) (UniProt P41743); conditions: at 0.1 µM
T1 sequence (whole entry): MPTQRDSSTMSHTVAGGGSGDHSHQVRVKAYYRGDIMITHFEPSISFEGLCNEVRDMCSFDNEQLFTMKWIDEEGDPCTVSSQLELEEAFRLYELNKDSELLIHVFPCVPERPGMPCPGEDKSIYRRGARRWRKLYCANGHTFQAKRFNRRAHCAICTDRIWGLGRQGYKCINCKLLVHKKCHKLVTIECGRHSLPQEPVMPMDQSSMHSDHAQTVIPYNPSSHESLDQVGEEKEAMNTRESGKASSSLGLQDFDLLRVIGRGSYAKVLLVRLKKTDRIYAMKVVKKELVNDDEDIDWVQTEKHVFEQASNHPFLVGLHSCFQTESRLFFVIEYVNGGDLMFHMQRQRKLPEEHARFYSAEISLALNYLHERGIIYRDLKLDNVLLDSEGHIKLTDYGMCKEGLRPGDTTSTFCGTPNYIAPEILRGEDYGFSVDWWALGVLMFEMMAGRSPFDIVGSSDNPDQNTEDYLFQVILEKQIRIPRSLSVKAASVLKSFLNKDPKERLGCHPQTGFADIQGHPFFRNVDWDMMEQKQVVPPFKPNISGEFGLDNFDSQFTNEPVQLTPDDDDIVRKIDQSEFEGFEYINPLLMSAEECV

[3] = biological target: T1, Protein kinase C iota type (Homo sapiens); conditions: at 1 µM
[4] = biological target: Protein kinase C theta type (Homo sapiens) (UniProt Q04759); conditions: at 0.1 µM
Sequence of Protein kinase C theta type (Homo sapiens) (Q04759 whole entry, looked up): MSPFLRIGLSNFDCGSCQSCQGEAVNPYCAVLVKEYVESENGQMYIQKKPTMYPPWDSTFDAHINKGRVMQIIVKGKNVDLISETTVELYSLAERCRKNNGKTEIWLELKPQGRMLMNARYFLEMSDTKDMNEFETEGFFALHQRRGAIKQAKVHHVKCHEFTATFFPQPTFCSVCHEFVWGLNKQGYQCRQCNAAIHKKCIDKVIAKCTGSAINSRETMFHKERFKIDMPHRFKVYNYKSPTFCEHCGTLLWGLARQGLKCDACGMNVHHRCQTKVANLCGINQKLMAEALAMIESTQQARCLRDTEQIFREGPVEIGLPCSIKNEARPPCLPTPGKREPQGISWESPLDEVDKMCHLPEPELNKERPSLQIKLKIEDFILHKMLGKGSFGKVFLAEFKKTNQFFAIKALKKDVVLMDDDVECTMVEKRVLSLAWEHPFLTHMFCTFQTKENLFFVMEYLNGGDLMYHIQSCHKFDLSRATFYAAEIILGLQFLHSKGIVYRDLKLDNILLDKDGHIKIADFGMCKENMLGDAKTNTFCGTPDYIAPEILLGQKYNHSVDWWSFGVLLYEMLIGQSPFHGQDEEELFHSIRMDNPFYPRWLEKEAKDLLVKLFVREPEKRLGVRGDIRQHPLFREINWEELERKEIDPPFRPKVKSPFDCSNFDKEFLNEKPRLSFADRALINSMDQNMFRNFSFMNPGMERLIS

[5] = biological target: Protein kinase C theta type (Homo sapiens) (UniProt Q04759); conditions: at 1 µM
[6] = biological target: Protein kinase C beta type (Homo sapiens) (UniProt P05771); conditions: at 0.1 µM
Sequence of Protein kinase C beta type (Homo sapiens) (P05771 2-671 limits assumed): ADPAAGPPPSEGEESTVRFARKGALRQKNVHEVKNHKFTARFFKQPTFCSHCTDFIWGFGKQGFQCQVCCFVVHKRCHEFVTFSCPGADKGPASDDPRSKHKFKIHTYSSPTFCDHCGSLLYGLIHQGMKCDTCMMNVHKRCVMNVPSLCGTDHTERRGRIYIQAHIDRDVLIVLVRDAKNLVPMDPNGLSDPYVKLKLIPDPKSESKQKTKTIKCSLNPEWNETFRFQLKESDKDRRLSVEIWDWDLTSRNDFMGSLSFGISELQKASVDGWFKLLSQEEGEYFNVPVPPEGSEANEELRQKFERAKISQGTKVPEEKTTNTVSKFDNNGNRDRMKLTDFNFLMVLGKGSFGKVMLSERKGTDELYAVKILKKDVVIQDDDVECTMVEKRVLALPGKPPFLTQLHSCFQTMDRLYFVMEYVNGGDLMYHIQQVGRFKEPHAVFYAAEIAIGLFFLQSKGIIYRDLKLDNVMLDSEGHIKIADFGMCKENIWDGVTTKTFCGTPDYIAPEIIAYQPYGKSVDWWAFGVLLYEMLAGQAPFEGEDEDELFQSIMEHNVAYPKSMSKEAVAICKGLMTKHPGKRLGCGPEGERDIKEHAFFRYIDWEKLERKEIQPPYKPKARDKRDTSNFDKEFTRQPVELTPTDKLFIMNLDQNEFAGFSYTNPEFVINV

[7] = biological target: Protein kinase C beta type (Homo sapiens) (UniProt P05771); conditions: at 1 µM
[8] = biological target: T2, Serine/threonine-protein kinase D1 (Homo sapiens) (UniProt Q15139); conditions: at 0.1 µM
T2 sequence (whole entry): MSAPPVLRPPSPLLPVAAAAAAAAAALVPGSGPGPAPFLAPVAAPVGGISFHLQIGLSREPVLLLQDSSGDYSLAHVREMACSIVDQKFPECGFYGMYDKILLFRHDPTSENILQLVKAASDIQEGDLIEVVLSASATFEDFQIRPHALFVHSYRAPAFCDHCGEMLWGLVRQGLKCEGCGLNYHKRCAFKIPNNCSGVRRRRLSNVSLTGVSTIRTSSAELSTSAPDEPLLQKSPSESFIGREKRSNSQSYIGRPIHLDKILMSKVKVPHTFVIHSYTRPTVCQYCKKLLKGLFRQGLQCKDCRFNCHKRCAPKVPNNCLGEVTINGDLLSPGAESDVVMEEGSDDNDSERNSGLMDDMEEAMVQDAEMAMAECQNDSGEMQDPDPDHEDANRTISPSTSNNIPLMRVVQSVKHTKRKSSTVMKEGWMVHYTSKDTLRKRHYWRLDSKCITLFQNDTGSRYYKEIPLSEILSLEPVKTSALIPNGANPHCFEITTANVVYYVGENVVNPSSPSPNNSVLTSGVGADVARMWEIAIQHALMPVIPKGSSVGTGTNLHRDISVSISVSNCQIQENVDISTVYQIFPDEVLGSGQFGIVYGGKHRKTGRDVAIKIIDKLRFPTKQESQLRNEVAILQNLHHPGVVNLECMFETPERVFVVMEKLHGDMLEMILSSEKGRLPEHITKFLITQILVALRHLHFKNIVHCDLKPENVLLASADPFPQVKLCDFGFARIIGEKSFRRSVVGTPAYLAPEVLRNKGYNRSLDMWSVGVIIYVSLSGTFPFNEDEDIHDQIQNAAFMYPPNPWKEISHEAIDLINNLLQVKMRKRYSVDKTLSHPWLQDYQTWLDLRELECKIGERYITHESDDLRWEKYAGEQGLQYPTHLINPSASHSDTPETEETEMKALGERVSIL

[9] = biological target: T2, Serine/threonine-protein kinase D1 (Homo sapiens); conditions: at 1 µM
[10] = biological target: T3, Serine/threonine-protein kinase D2 (Homo sapiens) (UniProt Q9BZL6); conditions: at 0.1 µM
T3 sequence (whole entry): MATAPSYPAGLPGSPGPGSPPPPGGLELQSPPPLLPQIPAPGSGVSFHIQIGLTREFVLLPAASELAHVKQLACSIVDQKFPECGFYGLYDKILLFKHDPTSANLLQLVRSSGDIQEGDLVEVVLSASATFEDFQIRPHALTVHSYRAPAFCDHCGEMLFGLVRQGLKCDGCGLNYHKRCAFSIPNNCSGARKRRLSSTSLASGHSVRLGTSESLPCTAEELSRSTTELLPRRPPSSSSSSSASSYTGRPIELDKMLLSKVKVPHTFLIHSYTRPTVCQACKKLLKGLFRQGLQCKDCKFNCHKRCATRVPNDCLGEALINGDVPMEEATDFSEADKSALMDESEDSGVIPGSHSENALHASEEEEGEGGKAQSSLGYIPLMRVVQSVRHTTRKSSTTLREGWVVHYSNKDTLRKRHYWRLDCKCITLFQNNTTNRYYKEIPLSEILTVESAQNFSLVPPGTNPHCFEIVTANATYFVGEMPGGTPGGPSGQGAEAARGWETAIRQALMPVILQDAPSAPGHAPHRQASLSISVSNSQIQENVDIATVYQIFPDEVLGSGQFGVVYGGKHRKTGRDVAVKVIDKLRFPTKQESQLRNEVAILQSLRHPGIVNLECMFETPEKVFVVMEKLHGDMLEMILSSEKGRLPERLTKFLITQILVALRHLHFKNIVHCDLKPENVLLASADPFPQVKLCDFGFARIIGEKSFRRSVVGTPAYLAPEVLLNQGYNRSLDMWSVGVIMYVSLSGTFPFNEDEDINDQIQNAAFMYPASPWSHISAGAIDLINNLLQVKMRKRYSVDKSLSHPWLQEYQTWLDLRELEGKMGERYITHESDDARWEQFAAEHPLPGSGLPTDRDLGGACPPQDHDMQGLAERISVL

[11] = biological target: T3, Serine/threonine-protein kinase D2 (Homo sapiens); conditions: at 1 µM
[12] = biological target: T4, Serine/threonine-protein kinase D3 (Homo sapiens) (UniProt O94806); conditions: at 0.1 µM
T4 sequence (whole entry): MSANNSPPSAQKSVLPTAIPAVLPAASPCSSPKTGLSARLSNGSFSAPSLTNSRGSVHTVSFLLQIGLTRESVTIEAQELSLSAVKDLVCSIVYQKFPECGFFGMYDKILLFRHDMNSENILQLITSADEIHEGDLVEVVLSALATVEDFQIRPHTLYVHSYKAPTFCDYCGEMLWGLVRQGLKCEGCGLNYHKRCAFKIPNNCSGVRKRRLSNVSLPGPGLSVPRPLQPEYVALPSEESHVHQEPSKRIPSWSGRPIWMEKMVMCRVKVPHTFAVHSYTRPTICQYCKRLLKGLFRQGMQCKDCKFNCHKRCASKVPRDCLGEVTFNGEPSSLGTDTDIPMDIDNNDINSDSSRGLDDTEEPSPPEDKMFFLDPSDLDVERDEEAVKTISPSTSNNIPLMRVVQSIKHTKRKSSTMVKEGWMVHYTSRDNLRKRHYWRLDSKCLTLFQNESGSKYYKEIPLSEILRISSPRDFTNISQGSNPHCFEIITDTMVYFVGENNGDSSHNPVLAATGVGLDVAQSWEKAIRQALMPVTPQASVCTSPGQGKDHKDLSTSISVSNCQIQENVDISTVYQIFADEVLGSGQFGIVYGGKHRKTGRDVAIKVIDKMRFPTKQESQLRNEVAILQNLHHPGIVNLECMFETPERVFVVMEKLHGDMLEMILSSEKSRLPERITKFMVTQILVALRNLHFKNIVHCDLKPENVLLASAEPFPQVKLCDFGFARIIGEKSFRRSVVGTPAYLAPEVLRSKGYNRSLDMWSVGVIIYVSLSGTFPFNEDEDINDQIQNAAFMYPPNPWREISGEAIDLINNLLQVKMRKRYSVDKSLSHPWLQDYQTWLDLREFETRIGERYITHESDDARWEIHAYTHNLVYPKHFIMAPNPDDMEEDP

[13] = biological target: T4, Serine/threonine-protein kinase D3 (Homo sapiens); conditions: at 1 µM
[14] = biological target: T5, cGMP-dependent protein kinase 1 (Homo sapiens) (UniProt Q13976); conditions: at 0.1 µM
T5 sequence (whole entry): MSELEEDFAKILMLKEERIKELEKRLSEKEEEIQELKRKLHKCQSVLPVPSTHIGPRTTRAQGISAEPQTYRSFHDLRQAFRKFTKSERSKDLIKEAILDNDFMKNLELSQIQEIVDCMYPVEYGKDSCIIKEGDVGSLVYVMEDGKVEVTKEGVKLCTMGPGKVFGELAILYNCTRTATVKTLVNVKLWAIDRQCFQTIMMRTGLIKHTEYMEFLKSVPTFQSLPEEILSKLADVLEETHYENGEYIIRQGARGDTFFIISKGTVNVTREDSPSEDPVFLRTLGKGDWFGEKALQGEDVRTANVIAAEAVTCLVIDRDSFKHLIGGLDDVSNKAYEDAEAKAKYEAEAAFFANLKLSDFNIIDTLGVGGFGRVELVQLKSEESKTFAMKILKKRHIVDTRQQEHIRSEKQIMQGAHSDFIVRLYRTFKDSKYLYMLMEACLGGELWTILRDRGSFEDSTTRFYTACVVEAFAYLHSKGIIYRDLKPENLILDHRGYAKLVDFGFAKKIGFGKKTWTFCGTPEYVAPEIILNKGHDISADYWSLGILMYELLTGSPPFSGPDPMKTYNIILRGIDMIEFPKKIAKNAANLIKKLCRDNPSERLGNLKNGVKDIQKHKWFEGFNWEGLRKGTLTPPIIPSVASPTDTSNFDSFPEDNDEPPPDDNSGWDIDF

[15] = biological target: T5, cGMP-dependent protein kinase 1 (Homo sapiens); conditions: at 1 µM
[16] = biological target: T6, cGMP-dependent protein kinase 2 (Homo sapiens) (UniProt Q13237); conditions: at 0.1 µM
T6 sequence (whole entry): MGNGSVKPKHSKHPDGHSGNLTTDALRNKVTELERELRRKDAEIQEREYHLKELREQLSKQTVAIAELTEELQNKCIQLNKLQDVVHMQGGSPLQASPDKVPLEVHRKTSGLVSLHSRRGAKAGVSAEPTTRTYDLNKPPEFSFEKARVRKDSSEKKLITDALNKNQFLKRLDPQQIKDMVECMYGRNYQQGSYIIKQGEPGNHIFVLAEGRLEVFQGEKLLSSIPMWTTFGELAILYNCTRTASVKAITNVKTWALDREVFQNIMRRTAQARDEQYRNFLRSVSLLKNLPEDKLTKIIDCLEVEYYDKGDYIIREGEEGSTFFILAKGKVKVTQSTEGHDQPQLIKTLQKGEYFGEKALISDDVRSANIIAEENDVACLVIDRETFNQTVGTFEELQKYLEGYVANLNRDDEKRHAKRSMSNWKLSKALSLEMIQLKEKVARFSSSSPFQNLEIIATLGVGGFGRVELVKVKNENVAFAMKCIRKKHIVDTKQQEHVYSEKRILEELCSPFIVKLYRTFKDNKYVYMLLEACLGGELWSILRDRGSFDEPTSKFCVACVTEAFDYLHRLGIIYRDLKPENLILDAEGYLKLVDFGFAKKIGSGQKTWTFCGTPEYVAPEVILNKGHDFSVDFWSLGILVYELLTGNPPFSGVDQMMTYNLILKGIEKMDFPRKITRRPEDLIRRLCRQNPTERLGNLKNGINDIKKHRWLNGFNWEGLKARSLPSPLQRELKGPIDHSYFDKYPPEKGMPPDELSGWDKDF

[17] = biological target: T6, cGMP-dependent protein kinase 2 (Homo sapiens); conditions: at 1 µM
[18] = biological target: T7, cAMP-dependent protein kinase catalytic subunit PRKX (Homo sapiens) (UniProt P51817); conditions: at 0.1 µM
T7 sequence (whole entry): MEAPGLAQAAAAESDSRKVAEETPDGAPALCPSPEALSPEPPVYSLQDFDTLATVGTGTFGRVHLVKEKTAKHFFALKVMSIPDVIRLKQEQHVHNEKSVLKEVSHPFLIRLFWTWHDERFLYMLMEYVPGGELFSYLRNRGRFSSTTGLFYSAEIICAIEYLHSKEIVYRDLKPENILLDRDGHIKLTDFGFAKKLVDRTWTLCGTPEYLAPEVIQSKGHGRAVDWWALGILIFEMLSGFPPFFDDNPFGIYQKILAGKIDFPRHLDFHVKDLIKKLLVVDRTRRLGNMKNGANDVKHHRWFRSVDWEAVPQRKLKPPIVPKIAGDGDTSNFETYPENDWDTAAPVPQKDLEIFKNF

[19] = biological target: T7, cAMP-dependent protein kinase catalytic subunit PRKX (Homo sapiens); conditions: at 1 µM
[20] = biological target: Rho-associated protein kinase 1 (Homo sapiens) (UniProt Q13464); conditions: at 0.1 µM;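 also: values are mean percent inhibition of ROCK1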
Sequence of Rho-associated protein kinase 1 (Homo sapiens) (Q13464 2-1354 limits assumed): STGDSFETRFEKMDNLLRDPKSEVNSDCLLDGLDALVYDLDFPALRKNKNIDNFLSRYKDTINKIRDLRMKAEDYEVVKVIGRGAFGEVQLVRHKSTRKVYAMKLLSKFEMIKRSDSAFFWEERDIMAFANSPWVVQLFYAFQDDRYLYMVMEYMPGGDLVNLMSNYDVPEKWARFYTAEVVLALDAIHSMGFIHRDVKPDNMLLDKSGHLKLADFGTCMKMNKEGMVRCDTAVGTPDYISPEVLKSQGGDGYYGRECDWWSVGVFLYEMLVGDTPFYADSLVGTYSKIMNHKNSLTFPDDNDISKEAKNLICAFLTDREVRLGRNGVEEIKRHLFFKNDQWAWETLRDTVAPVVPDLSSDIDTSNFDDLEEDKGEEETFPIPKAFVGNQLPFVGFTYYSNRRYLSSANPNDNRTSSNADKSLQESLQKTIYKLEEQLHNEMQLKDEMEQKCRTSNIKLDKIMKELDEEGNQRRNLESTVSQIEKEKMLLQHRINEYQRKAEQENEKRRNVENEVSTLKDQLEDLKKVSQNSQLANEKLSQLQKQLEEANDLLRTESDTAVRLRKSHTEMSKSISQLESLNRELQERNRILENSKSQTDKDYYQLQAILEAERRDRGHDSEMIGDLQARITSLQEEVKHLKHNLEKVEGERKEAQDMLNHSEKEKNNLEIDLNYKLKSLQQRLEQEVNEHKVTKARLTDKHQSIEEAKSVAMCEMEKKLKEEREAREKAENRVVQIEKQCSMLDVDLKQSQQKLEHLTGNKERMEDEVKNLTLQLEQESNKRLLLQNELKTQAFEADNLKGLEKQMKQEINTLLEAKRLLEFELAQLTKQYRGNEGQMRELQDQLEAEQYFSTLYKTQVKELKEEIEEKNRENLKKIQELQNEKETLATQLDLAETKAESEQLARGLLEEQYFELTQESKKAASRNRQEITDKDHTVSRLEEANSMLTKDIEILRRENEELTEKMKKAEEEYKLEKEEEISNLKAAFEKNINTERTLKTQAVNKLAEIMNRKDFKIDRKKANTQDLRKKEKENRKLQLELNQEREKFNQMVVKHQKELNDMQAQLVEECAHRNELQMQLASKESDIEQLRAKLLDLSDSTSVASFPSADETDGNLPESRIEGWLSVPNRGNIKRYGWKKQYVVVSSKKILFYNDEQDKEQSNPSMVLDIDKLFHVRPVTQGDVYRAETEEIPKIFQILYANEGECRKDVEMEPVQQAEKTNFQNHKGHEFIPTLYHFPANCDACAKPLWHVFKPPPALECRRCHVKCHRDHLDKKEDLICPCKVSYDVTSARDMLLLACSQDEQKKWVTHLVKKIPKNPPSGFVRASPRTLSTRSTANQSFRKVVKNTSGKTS

Row | SMILES | inhibition [1] [%] | inhibition [2] [%] | inhibition [3] [%] | inhibition [4] [%] | inhibition [5] [%] | inhibition [6] [%] | inhibition [7] [%] | inhibition [8] [%] | inhibition [9] [%] | inhibition [10] [%] | inhibition [11] [%] | inhibition [12] [%] | inhibition [13] [%] | inhibition [14] [%] | inhibition [15] [%] | inhibition [16] [%] | inhibition [17] [%] | inhibition [18] [%] | inhibition [19] [%] | inhibition [20] [%]
1 | [O-][S+]1CCN(Cc2ccc(-c3ccc4ncnc(Nc5ccc(OCc6ccccc6)c(F)c5)c4c3)o2)CC1 | -0.2 | 1.01 | 1.01 | 0.77 | -0.73 | 0.35 | 0.5 | 2.32 | 4.27 | 3.5 | 4.32 | 2.88 | 3.26 | 1.05 | 3.37 | 0.25 | 2.79 | 0.09 | -1.73 | -0.61
2 | NS(=O)(=O)c1ccc(N/N=C2\C(=O)Nc3ccc(C(=O)NCCc4c[nH]cn4)cc32)cc1 | 5.55 | 2.26 | 2.34 | 2.03 | 3.63 | 1.05 | 2.48 | 6.28 | 34.4 | 5.45 | 32.9 | 7.41 | 38.6 | 23.6 | 70.1 | 9.57 | 50.8 | 2.93 | 12.2 | 1.37

Source: ChEMBL document CHEMBL1961873, “Compounds: GSK PKIS; Assays: Nanosyn kinase panel” (2012)
